From PubChem BioAssay
aSyn 5UTR act – Activators working through SNCA 5'UTR binding (MLPCN) | alpha-synuclein 5'UTR reporter, activators screen | activity score, % (tested at 7.5 µM), hits read low | actives 7.1% (n = 300,000) | AID 1814; in the data active means activity score below about -60%
The depositor's hits bear a star. These entries were drawn from the full list.

SMILES | aSyn 5UTR act
Oc1c(Br)cc(Br)cc1/C=N/Nc1ccc(Cl)nn1 | 96.7
Cc1ccc(NC(=O)c2cc(F)c(F)cc2Cl)nc1 | -130.0*
CC(/C=C1\SC(=Nc2cccnc2)NC1=O)=C\c1ccccc1 | -113.1*
Cc1nn(Cc2ccccc2)c(Cl)c1C(=O)NCCc1ccccc1 | -135.4*
O=C(Nc1nc2nccc(-c3ccccc3)n2n1)c1ccccc1 | -82.8*
CC/C(C)=N/Nc1nc(-c2cc3cccc(OC)c3oc2=O)cs1 | -108.3*
COc1ccc(C(CC(=O)Nc2nccs2)n2cccc2)cc1 (stereo unspecified) | -168.5*
Cc1cc(C)nc(SCC(=O)OCC(=O)Nc2nc3ccccc3s2)n1 | -69.8*
N#CC1=C(SCC(=O)c2ccc(Cl)cc2)NC2=C(C(=O)CCC2)C1c1ccco1 (stereo unspecified) | -173.1*
CC(C)(C)C(=O)c1sc(Nc2ccccc2)nc1N | -179.5*
CC(C)(C)S(=O)(=O)c1cnc(-c2ccc(Cl)cc2)nc1N | -113.7*
COC(=O)c1ccc(COc2cc(C)ccc2C)o1 | -148.7*
COc1ccc(C(=O)/C(=C/O)N=Nc2ccc(F)cc2)cc1 | -64.3*
CC(=Nc1ccccc1O)c1sc2ccccc2c1O | -93.1*
Cc1c(C(=O)OC(C)C)sc(N)c1C(=O)OC(C)C | -119.7*
COc1ccc(OCc2cc(C(=O)NC(C)Cc3cnccn3)no2)c(Cl)c1 (stereo unspecified) | -143.8*
CC(Cc1ccccc1)C(=O)Nc1ccc(Br)cc1 (stereo unspecified) | -81.2*
Cc1cc(C)n(-c2nc(N(c3ccccc3)c3ccccc3)nc(-n3nc(C)cc3C)n2)n1 | 57.0
CCCOc1ncnc2c1[nH]c1ccccc12 | -142.3*
COc1ccccc1-c1noc(-c2ccccc2)n1 | -126.2*
Cc1ccsc1/C=N/NC(=O)c1ccc2ccccc2c1 | -215.6*
Cc1cc2nc(-c3ccc(SCc4ccc(C(=O)O)cc4)nc3)[nH]c2cc1C | -160.0*
COc1cccc(Nc2nc3ccccc3n3nnnc23)c1 | -64.5*
CC(C)c1ccc2[nH]c(O)c(N=NC(=O)c3cccc(S(=O)(=O)Nc4ccc(Cl)cc4)c3)c2c1 | 79.4
COc1ccc(C(=O)Nc2cccc([N+](=O)[O-])c2)cc1Br | -85.0*
SMILES | aSyn 5UTR act
CC(Oc1cccc(Cl)c1)C(=O)Nc1ccc([N+](=O)[O-])cn1 (stereo unspecified) | 55.1
O=C(NNC(=O)c1ccccc1Br)c1cccc(Cl)c1 | -92.0*
O=C(Nc1cccc(-c2nc3ccccc3o2)c1)c1ccc(N2C(=O)C3C4C=CC(C4)C3C2=O)cc1 (stereo unspecified) | 88.3
COC(=O)c1cnc(SCc2ccc(C)cc2)n1C | -81.4*
CC1CC1c1ccc(/C=C(\C#N)C(=O)Nc2cccc(Cl)c2Cl)o1 (stereo unspecified) | -110.5*
O=C(CC1=NCCNC(c2ccccc2)C1)c1ccccc1O (stereo unspecified) | -145.2*
COc1cc(/C=C2\C=CC(=O)O2)cc(OC)c1 | -65.1*
Cc1[nH]c2ccc(C(=O)N3CCCCC3)cc2c1C | -111.8*
CCCC(=O)NC(c1ccccc1)c1ccc2cccnc2c1O (stereo unspecified) | 65.4
CC(CC(=O)NCc1ccccc1)C1CCCO1 (stereo unspecified) | -62.0*
Clc1ccc(C#Cc2cccnc2)cc1 | -186.6*
O=c1cccc2n1Cc1cc3ccccc3nc1-2 | -151.9*
O=[N+]([O-])c1ccc(CSc2nc3ccccc3o2)cc1 | -133.2*
CCOC(=O)Cc1cc(=O)[nH]c(Nc2nc3ccccc3o2)n1 | -83.4*
Cc1cc(OCc2cc(C(=O)N(C)CCc3cnn(C)c3)no2)cc(C)c1Cl | -145.4*
O=C(/C=C/Nc1ccc([N+](=O)[O-])cc1)c1ccc(Br)cc1 | -74.5*
O=C(Cc1nc2ccccc2[nH]1)c1ccc([N+](=O)[O-])cc1 | -89.8*
O=C(O)c1ccc2noc(-c3ccccc3)c2c1 | -119.1*
CC(C)CC(=O)NC(=S)Nc1sc2c(c1C(N)=O)CCC2 | -99.6*
O=C(COn1nnc2ccccc21)N1CCN(Cc2ccccc2)CC1 | -65.7*
CCn1c(/C=C/c2c[nH]c3ccccc23)nc2ccccc2c1=O | -176.4*
c1cncc(-c2nc(-c3ccc4c(c3)OCCO4)cs2)c1 | -93.8*
O=C1c2ccccc2C(=O)C1c1ccc(O)cc1 | -87.5*
O=C(C#Cc1ccccc1)Nc1ccc(F)cc1 | -195.0*
CC(=O)Nc1nc(-c2ccc(Cl)cc2)nc(C)c1C(C)=O | -111.2*
SMILES | aSyn 5UTR act
Brc1ccc2c(c1)OCCOCCOc1cc(Br)ccc1OCCOCCOCCO2 | 72.7
O=C(Nc1ccccc1C(=O)N/N=C/c1ccncc1)c1ccccc1 | -140.4*
COC(=O)c1sc(-c2cccs2)cc1N | -85.6*
CCc1cc2c(Sc3nc4ccccc4s3)ncnc2s1 | 59.9
CSc1ccc(C2C(C(=O)c3ccco3)=C(O)C(=O)N2c2nnc(SC)s2)cc1 (stereo unspecified) | -62.0*
O=C1NC(c2ccc(Br)cc2)Nc2sc3c(c21)CCC3 (stereo unspecified) | -96.2*
Cn1c(=S)[nH]c2sc3c(c2c1=O)CCC(C(C)(C)C)C3 (stereo unspecified) | -87.3*
O=C(Nc1ccc(Br)cc1)N1CCCCC1 | -62.7*
O=C(NC1CCCCCCC1)c1cc(F)c(F)cc1Cl | -81.5*
CC(=O)c1ccc(N(C(=O)Cc2c[nH]c3ccccc23)C(C(=O)NC2CCCCC2)c2cccs2)cc1 (stereo unspecified) | -83.7*
CCOc1ccccc1C1CC(=O)Nc2cc3c(cc21)OCO3 (stereo unspecified) | 66.1
Cc1nnc(NC(=O)c2ccc3c(c2)OCO3)s1 | -150.2*
Cc1ccc(OCCOc2ccc(Br)cc2)c([N+](=O)[O-])n1 | -182.1*
Cc1ccccc1OCc1nc2ccccc2n1C | -169.8*
C/C(=N/Nc1ccc([N+](=O)[O-])cc1)c1ccc(C)cc1C | -89.1*
O=C(Nc1ccc2cn[nH]c2c1)c1ccccc1F | -224.3*
Cc1ccc(NC(=O)CSc2nccn2C)cc1F | -62.0*
O=c1c(/C=C(\O)c2ccc(F)cc2)nc2ccccc2n1-c1ccccc1 | -130.0*
COc1ccc(OCc2cc(C(=O)N3CCC(c4ccccc4)CC3)no2)c(Cl)c1 | -63.3*
CC(C)c1ccc(NC(=O)N2CCOCC2)cc1 | -107.4*
COc1ccccc1NS(=O)(=O)c1cccc(NC(=O)c2cc3ccccc3oc2=O)c1 | -113.9*
O=C(Cc1ccc(Cl)cc1)N1CCc2ccccc2C1 | -160.0*
CCN1C(=O)/C(=C/C=C2/CCCN2C)OC1=S | -151.7*
N/C(=N\OC(=O)c1cc(Br)ccc1Cl)c1cccnc1 | -215.3*
O=C(Nc1ccc2c(c1)CCC2)c1cnc(Cl)c(Cl)c1 | -189.8*
SMILES | aSyn 5UTR act
CCCCC(=O)Nc1nc2ccc(C(=O)OC)cc2s1 | -113.8*
CCNc1nc(C)c2cc(Br)c(=O)n(CC)c2n1 | 76.5
Clc1ccccc1-c1nc(-c2ccncc2)no1 | -112.0*
N/C(=N\OC(=O)CC1CCCCC1)c1ccc(Br)cc1 | -83.2*
O=C(COc1ccc(Br)cc1Br)NC(=O)NC1CCCC1 | -236.9*
CCOCCCNc1ccc(-c2ccccc2)nn1 | -159.0*
Cc1cc(=O)[nH]c(N/N=C/c2sccc2C)n1 | -90.4*
O=C(/C=C/Nc1ccc(F)cc1)c1cccs1 | -114.5*
COc1cc(-c2cc(=O)c3c(O)cc(O)cc3o2)ccc1O | -79.0*
O=C(NNC(=O)c1ccc(O)cc1O)c1ccc(Cl)cc1 | -71.7*
Cc1cc(-c2ccc(Br)cc2)n[nH]1 | -119.6*
